Reference: PubChem BioAssay AID687001 (Broad Institute, 2013)
Results with a measured potency or affinity are listed apart. The source made the active and inactive calls.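 Rule for the calls: active = signal-lowering compounds whose fitted half-maximal concentration is at or below twice the top tested dose in every run; inconclusive = runs disagree, flat 30 to 70% inhibition, or poor curve fit; inactive = the rest.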

Biological target: Protein S100-A4 (Homo sapiens) (UniProt P26447)
Test: human S100A4 peptide interaction inhibition curves – biochemical, fluorescence polarization, cherry-picked hits, dose response (AID 687001)
Conditions: FP, S100A4/TAMRA-myosin IIA peptide binding; series mostly up to 11 µM

Protein S100-A4 (Homo sapiens), sequence (P26447 whole entry, looked up): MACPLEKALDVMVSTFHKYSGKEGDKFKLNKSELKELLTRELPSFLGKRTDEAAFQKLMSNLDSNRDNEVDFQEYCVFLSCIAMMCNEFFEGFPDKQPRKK

Row | SMILES | outcome
1 | Cc1cc(NC(=O)CCC(=O)N(Cc2ccco2)C2(C(=O)NC3CCCC3)CCC(C)CC2)no1 (centres undefined) | inactive
2 | O=Cc1ccc(N2N=C(c3ccccc3)CC2c2ccccc2)cc1 (centres undefined) | inactive
3 | N#C[C@@H]1[C@H](c2ccccc2C2=CCCCC2)[C@H](CO)N1C(=O)NC1CCCC1 | inactive
4 | COc1cccc(-c2nnc(NC(=O)CCS(=O)(=O)c3ccc(F)cc3)o2)c1 | inactive
5 | Cc1noc(C)c1S(=O)(=O)N(C)C[C@@H]1Oc2ccc(NC(=O)C3CC3)cc2CC(=O)N([C@@H](C)CO)C[C@H]1C | inactive
6 | CC1CCN(c2nc3c(c(=O)[nH]c(=O)n3C)n2CC(C)CSc2nnnn2-c2ccccc2)CC1 (centres undefined) | inactive
7 | C[C@H]1CN([C@@H](C)CO)S(=O)(=O)c2ccc(C3=CCCCC3)cc2O[C@H]1CN(C)Cc1ccccc1 | inactive
8 | C[C@@H]1CN([C@@H](C)CO)S(=O)(=O)c2ccc(Br)cc2O[C@@H]1CN(C)Cc1ccncc1 | inactive
9 | O=C(Cc1ccncc1)NCC[C@@H]1CC[C@@H](NC(=O)C2CCOCC2)[C@@H](CO)O1 | inactive
10 | CN(C)CCCN(C(=O)c1ccc(S(=O)(=O)N2CCCCCC2)cc1)c1nc2cc3c(cc2s1)OCO3 | inactive
11 | CN1C(=O)c2cc(NC(=O)Cc3cccs3)ccc2OC[C@H]2O[C@H](CC(=O)N[C@H]3CCN(Cc4ccccc4)C3)CC[C@@H]21 | inactive
12 | CC(OCCN(C)C)C(=O)C12CC3CC(CC(C3)C1)C2 (centres undefined) | inactive
13 | O=C(NCCNC(=O)c1cccc(O)c1)c1cccc(O)c1 | inactive
14 | COc1ccc(C(CNC(=O)C(=O)Nc2ccc3c(c2)OCCO3)N2CCN(C)CC2)cc1 (centres undefined) | inactive
15 | Cc1onc(-c2ccccc2Cl)c1C(=O)N1CCCC1 | inactive
16 | CCCNC(=O)N1C[C@H](O)COC[C@@H]2O[C@@H](CC(=O)NCCCN3CCOCC3)CC[C@H]21 | inactive
17 | COc1ccc(-c2ccc3c(c2)O[C@H](CN(C)Cc2cccnc2)[C@@H](C)CN([C@H](C)CO)S3(=O)=O)cc1 | inactive
18 | COc1ccccc1Nc1cc(C)nc(Nc2ccccc2OC)n1 | inactive
19 | C[C@@H]1CN([C@H](C)CO)C(=O)c2cc(NS(=O)(=O)c3ccc(F)cc3)ccc2O[C@@H](C)CCCCO[C@@H]1CN(C)C(=O)NC1CCCCC1 | inactive
20 | COc1ccccc1NC(=O)N1CC(=O)N2[C@H](CO)[C@H](c3ccc(-c4ccc(F)cc4)cc3)[C@@H]2C1 | inactive

Row | SMILES | outcome
21 | COc1cccc(-c2ccc3c(c2)[C@H]2[C@H](CCN2C(=O)c2ccc4c(c2)OCO4)[C@H](CO)N3C)c1 | inactive
22 | NS(=O)(=O)c1ccc(NC(=O)COC(=O)CCCN2C(=O)c3cccc4cccc(c34)C2=O)cc1 | inactive
23 | CN(C)C(=O)c1ccc(-c2ccc([C@@H]3[C@@H](CO)N4CCCCN(CC5CC5)C[C@@H]34)cc2)cc1 | inactive
24 | O=C(NCCOc1ccccc1)C1CCC(=O)N(CCCN2CCOCC2)C1 (centres undefined) | inactive
25 | CCCN(CC(=O)Nc1ccccc1C)C(=O)C1CC(=O)N(c2cccc(C)c2C)C1 (centres undefined) | inactive
26 | O=C(/C=C/c1cccc(Cl)c1)NCCCN1CCOCC1 | inactive
27 | Cc1noc(C)c1NC(=O)N[C@@H]1CC[C@H](CCNC(=O)C2CCOCC2)O[C@@H]1CO | inactive
28 | Cc1ccccc1S(=O)(=O)N(C)C[C@@H]1OCc2cnnn2CCCC(=O)N([C@@H](C)CO)C[C@H]1C | inactive
29 | NC(=O)c1ccsc1NC(=O)c1ccco1 | inactive
30 | COc1ccc(-c2cc(C(=O)NCc3ccco3)c3ccccc3n2)c(OC)c1 | inactive
31 | C[C@@H]1CN([C@H](C)CO)S(=O)(=O)c2ccc(C3=CCCCC3)cc2O[C@@H]1CN(C)Cc1ccccc1 | inactive
32 | O=C(NC1CCCC1)N1CCCCN2[C@@H](CO)[C@@H](c3ccc(-c4cccnc4)cc3)[C@@H]2C1 | inactive
33 | CC(C)CC#Cc1cnc2c(c1)C(=O)N([C@H](C)CO)C[C@@H](C)[C@H](CN(C)S(C)(=O)=O)O2 | inactive
34 | CC(OC(=O)/C=C/c1cccs1)C(=O)NC1CCCCC1C (centres undefined) | inactive
35 | CO[C@H]1CN(C)C(=O)c2ccc(NC(=O)C3CCCCC3)cc2OC[C@@H](C)N(Cc2nccs2)C[C@@H]1C | inactive
36 | Cc1ccc(CN2C(=O)CSc3ccc(C(=O)NC4CC4)cc32)cc1 | inactive
37 | CN1CCN(C(CNC(=O)C(=O)Nc2ccc3c(c2)OCO3)c2ccc(F)cc2)CC1 (centres undefined) | inactive
38 | CS(=O)(=O)Nc1cccc(C2=NN(C(=O)c3ccc(F)cc3)C(c3cccs3)C2)c1 (centres undefined) | inactive
39 | CCC1CN(C(=O)N2CCC(C(=O)NCCc3ccc(OC)c(OC)c3)CC2)c2ccccc2O1 (centres undefined) | inactive
